# Screening results as filed in PubChem.
# CHRM1 PAM: positive allosteric modulators of human M1 muscarinic receptor; CHO-K1 hM1, Fluo-8 calcium fluorescence, ACh EC20; 0% = ACh EC20, 100% = maximal ACh; P11229; actives 0.088% (n = 360,000); activation, % at 3 µM; AID 588819; in the data active = activation above about 19%, passing the limit was not always enough
# Target sequence (P11229 whole entry, looked up): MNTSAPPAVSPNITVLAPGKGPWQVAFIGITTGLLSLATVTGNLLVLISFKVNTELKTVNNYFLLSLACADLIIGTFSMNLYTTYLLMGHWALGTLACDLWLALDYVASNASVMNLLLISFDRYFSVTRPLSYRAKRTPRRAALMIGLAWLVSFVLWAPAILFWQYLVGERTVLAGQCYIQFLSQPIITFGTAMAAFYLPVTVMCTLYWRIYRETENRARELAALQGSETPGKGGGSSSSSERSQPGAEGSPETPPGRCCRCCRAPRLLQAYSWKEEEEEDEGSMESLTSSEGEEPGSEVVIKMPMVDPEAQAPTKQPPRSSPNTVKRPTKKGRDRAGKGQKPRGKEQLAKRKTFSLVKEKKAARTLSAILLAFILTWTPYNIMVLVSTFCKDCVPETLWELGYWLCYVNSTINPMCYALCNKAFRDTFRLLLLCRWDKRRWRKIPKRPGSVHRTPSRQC
# M1 PAM parental: M1 PAM counterscreen hit in parental CHO-K1 cells; actives 0.02% (n = 360,000); ATP EC20, Fluo-8 calcium fluorescence; 0% at ATP EC20, 100% at ATP max; activation, % at 3 µM;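 active = activation above the run cutoff, the mean activation of all test compounds plus 3 SD, cut at about 40% in these data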;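 also: peak over basal fluorescence ratio in a 140 s read after ATP addition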
# CHO-K1 Ca antag: nonselective inhibitor or artifact in parental CHO-K1 cells. ATP-induced calcium, Fluo-8 fluorescence. inhibition, % at 3 µM. actives 0.6% (n = 360,000);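 active = inhibition above a per-plate cutoff, the plate's mean sample inhibition plus 3 SD, cut at about 24% in these data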
# M1 ag parental: M1 agonist counterscreen hit in parental CHO-K1 cells | actives 0.48% (n = 360,000) | activation, % at 3 µM | Fluo-8 calcium fluorescence; scaled to maximal ATP response, vehicle zero | AID 602248; in the data active = activation above about 15%;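 also: untransfected CHO-K1 host cells lacking M1 receptor as counterscreen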
# M1 ag: agonists of human M1 muscarinic receptor; AID 588814; actives 0.33% (n = 360,000); activation, % at 3 µM; CHO-K1 hM1, Fluo-8 calcium fluorescence, agonist mode; 0% DMSO, 100% acetylcholine EC100;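 active = activation above the run's mean compound activation plus 3 SD, cut at about 16% in these data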;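 also: peak over basal fluorescence ratio within a 140 s kinetic read after compound addition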
# M1 antag: human CHRM1 antagonism; CHO-K1 hM1, Fluo-8 calcium fluorescence, ACh EC80 antagonist; P11229; inhibition, % at 3 µM; AID 588852; actives 1.3% (n = 360,000);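 active = percent inhibition above its own plate's cutoff, namely the mean of that plate's compound wells plus 3 SD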;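 also: peak over basal fluorescence ratio during 140 s after agonist addition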
# Numbers stand for hits; – = inactive; · = no result given. A selection: hits, their analogues and other compounds. The true share with any hit is near 2.4%.
SMILES,CHRM1 PAM,M1 PAM parental,CHO-K1 Ca antag,M1 ag parental,M1 ag,M1 antag
COc1ccc(/C=N/NC(=O)C(=O)/C=C2\NC3(CCCC3)Cc3ccccc32)cc1,24.7,–,–,–,–,–
COc1ccc(C)cc1Nc1n[n+](-c2ccccc2)c(-c2cc(OC)c(OC)cc2Br)s1,–,–,–,–,–,–
CCOc1ccc(-n2c(-c3ccc(OC)cc3)c[n+]3c2CCCCC3)cc1,–,–,–,–,–,–
COc1cc(C(=O)NNC(=O)/C=C/c2ccccc2)cc(OC)c1OC,–,–,–,–,–,–
O=C1NC[C@@H](CCCCN2C[C@H](Cc3ccc(O)cc3)N(CC3CCCCC3)C(=O)C2=O)N(CCC2CCCCC2)C1=O,·,–,–,63.0,·,·
COc1ccc(CN2CCN(Cc3ccccc3F)CC2)cc1OC,–,–,–,–,–,–
CCN1CCN(c2nc(-c3ccc(F)cc3)cc(=O)[nH]2)CC1,–,–,–,–,–,–
O=c1c2ccc([N+](=O)[O-])cc2ncn1CCOc1ccccc1,–,–,–,–,–,36
CC(CCc1ccccc1)NC(=O)CNc1cccc([N+](=O)[O-])c1 (stereo not drawn),–,–,–,15.1,–,–
CCN(CC)S(=O)(=O)c1ccc(/C=C/C(=O)Nc2ccc(Br)cc2F)cc1,–,–,–,–,–,31
CC(C)C[C@@H]1CN=C(N)N1C[C@@H]1CCCN1C[C@H](C)N1C[C@@H](Cc2ccccc2)N(CCc2ccc(Cl)c(Cl)c2)C1=N,–,–,–,–,–,–
Cc1c(C(=O)NC(=S)Nc2ccc(NC(=O)c3cccs3)cc2)cccc1[N+](=O)[O-],–,–,–,–,–,33
Cc1ccc(C(=O)/C=C/NCc2ccc(F)cc2)cc1,–,–,25,–,–,–
O=C(c1ccc(S(=O)(=O)Nc2ccc(F)cc2)cc1)N1CCN(c2ccccn2)CC1,–,–,–,16.7,–,37.0
O=C(Nc1ccc(F)cc1)N1CCOCC1,–,–,–,–,–,–
CC(C)n1c(=O)c2ccccc2n1Cc1cn(Cc2cccnc2)nn1,–,–,–,–,–,–
Cc1ccc(S(=O)(=O)CCC(=O)OCCOc2ccc(Br)cc2)cc1,–,–,–,–,–,–
CN(Cc1ccccc1)C(=O)c1cccc(NC(=O)Cc2cccc([N+](=O)[O-])c2)c1,–,–,–,–,–,33.1
COc1ccc(NC(=O)Nc2ccc([N+](=O)[O-])cc2)cn1,–,–,–,16.2,–,–
Cc1cc(C)c(S(=O)(=O)NC(CC(=O)O)c2cccc([N+](=O)[O-])c2)c(C)c1 (stereo not drawn),–,–,25,–,–,–
NC(=O)C12C(=O)NC(=O)C1(C(=O)O)C21CCCC1 (stereo not drawn),–,–,–,–,–,–
CCCS(=O)(=O)N1CCN(CC2CC3C=CC2C3)CC1 (stereo not drawn),–,–,–,–,21.9,–
O=C1Nc2ccc(Cl)cc2C(=O)C1(F)c1ccccc1 (stereo not drawn),–,–,–,17,–,–
Cc1c(NC(=O)c2cc(C(C)C)on2)c(=O)n(-c2ccccc2)n1C,–,–,–,–,–,36
C=CCc1cc(Cl)ccc1OCCCNC(C)CC (stereo not drawn),–,–,–,–,–,24.3
SMILES,CHRM1 PAM,M1 PAM parental,CHO-K1 Ca antag,M1 ag parental,M1 ag,M1 antag
CC1=NN(c2ccccc2)C(=O)/C1=C\C=C1\N(C)c2ccccc2C1(C)C,–,–,–,–,–,–
Cc1ccc(CC(=O)Nc2cccc([N+](=O)[O-])c2)cc1,–,–,–,17.8,–,–
CC1=C(C(=O)OCCCCCl)C(c2cc3c(cc2Br)OCO3)NC(=O)N1 (stereo not drawn),–,–,–,–,–,–
CC(C(=O)NC(C)(C)C)N(Cc1cccs1)C(=O)CCN1CCc2ccccc21 (stereo not drawn),–,–,–,22,–,–
CCOc1ccc(-c2cc(C(=O)N3CCN(c4ccccn4)CC3)c3ccccc3n2)cc1,–,–,–,–,–,–
Cc1cc(C)cc(NC(=O)c2nnn(Cc3cc(C)ccc3C)c2N)c1,–,–,–,–,26.1,–
CCc1ccc(C(=O)C(C)OC(=O)c2cccc(S(=O)(=O)N3CCOCC3)c2)cc1 (stereo not drawn),–,–,–,–,–,–
Cc1ccccc1C(=O)NNC(=S)NC(=O)c1cccs1,–,–,–,37,51,–
CC(C)(C)OC(=O)CNC(=O)c1nc[nH]c1C(=O)NCc1ccc(CNC(=O)OC(C)(C)C)cc1,–,–,–,–,–,34
CC1CCN(CCNC(=O)C2CCN(S(=O)(=O)c3cccc4nsnc34)CC2)CC1,–,–,–,–,–,–
O=C(C1=C(O)C(=O)N(c2nccs2)C1c1ccccc1)c1cc2ccccc2o1 (stereo not drawn),–,–,–,24,–,–
COc1cccc(CN2CC(C(=O)NCCC3=CCCCC3)CCC2=O)c1 (stereo not drawn),–,–,–,–,–,–
CCN(CC)c1ccc(C=C2C(=O)OC3(CCCCC3)OC2=O)cc1,–,–,–,–,–,–
COc1cccc(CN2CCN(C(c3ccccc3)c3ccccc3)CC2)c1O,–,–,–,–,–,91
N#CNC(=Nc1ccccc1)SCc1ccc(C(=O)O)cc1,–,–,–,–,–,–
CC1Sc2ccc(S(=O)(=O)CCC(=O)Nc3ccccn3)cc2NC1=O (stereo not drawn),–,–,–,–,–,–
CC(CN1CCOCC1)OC(=O)C(C)(c1ccccc1)c1ccccc1 (stereo not drawn),–,–,–,–,–,–
CN(C)CCNC(=O)c1cccc(S(=O)(=O)Nc2ccc(F)cc2)c1,–,–,–,–,–,–
CC1CCCN(Cc2ccc(OCc3ccccc3)cc2)C1 (stereo not drawn),–,–,–,–,–,72.6
COc1cc([N+](=O)[O-])ccc1NC(=O)NNC(=O)c1sccc1C,–,–,–,–,–,–
COc1cccc(C(O)c2ncc(-c3ccc(Cl)cc3)[nH]2)c1 (stereo not drawn),–,–,–,–,–,–
NS(=O)(=O)c1ccc(CCNCc2cccnc2)cc1,–,–,–,–,–,–
C=CCOc1ccccc1CN(CCc1ccccc1)C(=O)c1cccc(S(C)(=O)=O)c1,–,–,–,16,–,–
COc1ccc(-c2sc3cc4c(cc3c2-c2ccc(OCCN3CCCCC3)cc2)OCO4)cc1,–,–,–,–,–,–
